Laboratory results: PubChem BioAssay (NCI)
This is part of a sample that, as a whole, favours compounds with a hit. Of some 83,000 tested, about 20% had one in any assay.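 Percent growth is the endpoint: 0 to 100 indicates growth inhibition (40 means 60% inhibition), 0 means no net growth, and negative values indicate cell death.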 Activity calls are given as the source filed them. The calls were made as follows: active = growth percent below 10; inactive = the rest.

Key:
Assay in all cases: NCI-60 one-dose screen, 48 h (100 = growth as untreated, 0 = no growth, -100 = all killed)
Conditions in all cases: 10 µM unless noted
SR leukemia = system: SR leukemia
RPMI-8226 leukemia = system: RPMI-8226 leukemia
OVCAR-8 ovarian = system: OVCAR-8 ovarian
OVCAR-4 ovarian = system: OVCAR-4 ovarian
SK-OV-3 ovarian = system: SK-OV-3 ovarian
IGROV1 ovarian = system: IGROV1 ovarian
OVCAR-3 ovarian = system: OVCAR-3 ovarian
HS 578T breast = system: HS 578T breast
NCI/ADR-RES ovarian = system: NCI/ADR-RES ovarian
T-47D breast = system: T-47D breast
BT-549 breast = system: BT-549 breast
MDA-MB-435 melanoma = system: MDA-MB-435 melanoma
SW-620 colon = system: SW-620 colon
MCF7 breast = system: MCF7 breast
HCT-116 colon = system: HCT-116 colon
HCC-2998 colon = system: HCC-2998 colon
KM12 colon = system: KM12 colon
OVCAR-5 ovarian = system: OVCAR-5 ovarian

Measured: growth

COc1ccc2c(c1)NC1=C(C(=O)OC1)C2c1cc(OC)c2c(c1)OCO2 (configuration not stated)
active: SR leukemia 2.24% | OVCAR-3 ovarian -44.9% | NCI/ADR-RES ovarian 1.91% | MDA-MB-435 melanoma -14.7% | HCT-116 colon 6.69% | KM12 colon 2.35%
inactive: RPMI-8226 leukemia 25.1% | OVCAR-8 ovarian 20.7% | OVCAR-4 ovarian 46% | SK-OV-3 ovarian 13% | IGROV1 ovarian 24.4% | HS 578T breast 14% | T-47D breast 53.8% | BT-549 breast 32.4% | SW-620 colon 21.2% | MCF7 breast 17.9% | HCC-2998 colon 11.3%

CN(C)CCN1C(=O)c2ccc3c4c(ccc(c24)C1=O)C(=O)N(CCN=C=S)C3=O
active: SR leukemia -39.7% | RPMI-8226 leukemia -45% | OVCAR-8 ovarian -88.7% | OVCAR-4 ovarian -94.3% | SK-OV-3 ovarian -97% | IGROV1 ovarian -64.3% | OVCAR-3 ovarian -96.5% | HS 578T breast -6.37% | NCI/ADR-RES ovarian -57.3% | T-47D breast -54.5% | BT-549 breast -87.5% | MDA-MB-435 melanoma -90.9% | SW-620 colon -68.1% | MCF7 breast -67.7% | HCT-116 colon -71.9% | HCC-2998 colon -87.4% | KM12 colon -93%

CCCN=C1NC(=O)/C(=C/c2nc(-c3ccc(OC)cc3)n3ccccc23)S1
active: HS 578T breast -8.63%
inactive: SR leukemia 62.5% | OVCAR-8 ovarian 86.7% | OVCAR-5 ovarian 104% | OVCAR-4 ovarian 87.5% | SK-OV-3 ovarian 98.1% | IGROV1 ovarian 94% | OVCAR-3 ovarian 61.9% | NCI/ADR-RES ovarian 83.6% | T-47D breast 87.3% | BT-549 breast 90.5% | MDA-MB-435 melanoma 109% | SW-620 colon 72.9% | MCF7 breast 77.5% | HCT-116 colon 26.3% | HCC-2998 colon 97% | KM12 colon 48.8%

CCNc1nc(S(=O)(=O)CC)nc2ccccc12
inactive: SR leukemia 84.5% | OVCAR-8 ovarian 99.8% | OVCAR-5 ovarian 104% | OVCAR-4 ovarian 99.7% | SK-OV-3 ovarian 96.6% | IGROV1 ovarian 104% | OVCAR-3 ovarian 98% | HS 578T breast 93.6% | NCI/ADR-RES ovarian 111% | T-47D breast 92.4% | BT-549 breast 91.2% | MDA-MB-435 melanoma 81.9% | SW-620 colon 106% | MCF7 breast 95.8% | HCT-116 colon 91.7% | HCC-2998 colon 115% | KM12 colon 94.9%

COc1cc2c(cc1OCCCN1CCN(CCCn3c4ccccc4c4ccccc43)CC1)N=C[C@@H]1CCCN1C2=O
active: SR leukemia -34.7% | OVCAR-8 ovarian -6.46% | OVCAR-5 ovarian 3.88% | OVCAR-4 ovarian -39.5% | SK-OV-3 ovarian -80.5% | IGROV1 ovarian -64.6% | OVCAR-3 ovarian -91.1% | HS 578T breast -54.5% | NCI/ADR-RES ovarian 1.66% | T-47D breast -31.1% | BT-549 breast -84.1% | MDA-MB-435 melanoma -80.5% | SW-620 colon -83.2% | MCF7 breast -72% | HCT-116 colon -27.8% | HCC-2998 colon -86.3%

C=C1C(=O)O[C@@H]2[C@@H]3O[C@@](C)(CC/C=C(\C)CCC[C@@H]2C)[C@H](O)C[C@@H]13
inactive: SR leukemia 13.7% | OVCAR-8 ovarian 35% | OVCAR-5 ovarian 97.5% | OVCAR-4 ovarian 70.1% | SK-OV-3 ovarian 92% | IGROV1 ovarian 42.3% | OVCAR-3 ovarian 13.9% | HS 578T breast 72.1% | NCI/ADR-RES ovarian 37.5% | T-47D breast 50.9% | BT-549 breast 19.1% | MDA-MB-435 melanoma 19.2% | SW-620 colon 33.5% | MCF7 breast 36.3% | HCC-2998 colon 97.5% | KM12 colon 75.8%
active: HCT-116 colon -4.01%

CCCCCCCCC(C)OC(=O)c1nn(C(C)=O)c2ccccc12 (configuration not stated)
inactive: SR leukemia 126% | OVCAR-8 ovarian 95.7% | OVCAR-5 ovarian 104% | OVCAR-4 ovarian 99.1% | SK-OV-3 ovarian 109% | IGROV1 ovarian 105% | OVCAR-3 ovarian 110% | HS 578T breast 101% | NCI/ADR-RES ovarian 101% | T-47D breast 88.6% | BT-549 breast 95.4% | MDA-MB-435 melanoma 101% | SW-620 colon 103% | MCF7 breast 90.1% | HCT-116 colon 97% | HCC-2998 colon 98% | KM12 colon 103%

O=C(NCc1cn(Cc2cccc(Oc3ccccc3)c2)nn1)c1cccnc1Nc1ccc(F)cc1
active: MDA-MB-435 melanoma -11.7%
inactive: SR leukemia 28.3% | OVCAR-8 ovarian 67.2% | OVCAR-5 ovarian 89.3% | OVCAR-4 ovarian 86.1% | SK-OV-3 ovarian 52.2% | IGROV1 ovarian 79.4% | OVCAR-3 ovarian 35.9% | HS 578T breast 76.7% | NCI/ADR-RES ovarian 31.7% | T-47D breast 83.1% | BT-549 breast 86.6% | SW-620 colon 44.7% | HCT-116 colon 32.8% | HCC-2998 colon 62.7% | KM12 colon 34.4%

COC(=O)C1CCCN1C(=O)[C@@H]1CCCN1C(=O)[C@H](Cc1c[nH]c2ccccc12)NC(=S)Nc1cc(C(F)(F)F)cc(C(F)(F)F)c1 (some centres not stated)
active: SR leukemia 0.677%
inactive: RPMI-8226 leukemia 36.6% | OVCAR-8 ovarian 42.7% | OVCAR-4 ovarian 61.1% | SK-OV-3 ovarian 87.4% | IGROV1 ovarian 47.1% | OVCAR-3 ovarian 57.2% | HS 578T breast 65.4% | NCI/ADR-RES ovarian 52.6% | T-47D breast 49.8% | BT-549 breast 70.3% | MDA-MB-435 melanoma 45% | SW-620 colon 69.9% | MCF7 breast 38.8% | HCT-116 colon 37.3% | HCC-2998 colon 15% | KM12 colon 25.2%

COc1ccc(-c2c(N)n[nH]c2-c2cc(OC)c3c(c2)OCCO3)cc1
inactive: RPMI-8226 leukemia 74.7% | OVCAR-8 ovarian 83.5% | OVCAR-4 ovarian 101% | SK-OV-3 ovarian 90.2% | IGROV1 ovarian 85.9% | OVCAR-3 ovarian 76.2% | HS 578T breast 86.2% | NCI/ADR-RES ovarian 63.8% | T-47D breast 66.1% | BT-549 breast 74.4% | SW-620 colon 48% | MCF7 breast 57.6% | HCT-116 colon 57.2% | HCC-2998 colon 75% | KM12 colon 40.4%
active: SR leukemia -6.97% | MDA-MB-435 melanoma -24.1%

COc1ccc(-c2c(-c3cc(OC)c4c(c3)OCO4)noc2N)cc1
active: SR leukemia -7.43% | OVCAR-8 ovarian 9.5% | SK-OV-3 ovarian 4.02% | OVCAR-3 ovarian -47.3% | MDA-MB-435 melanoma -38.9% | HCT-116 colon 6.02% | KM12 colon 3.59%
inactive: RPMI-8226 leukemia 23.8% | OVCAR-4 ovarian 34.4% | IGROV1 ovarian 14.6% | HS 578T breast 28% | NCI/ADR-RES ovarian 13.8% | T-47D breast 37.3% | BT-549 breast 20.7% | SW-620 colon 21% | MCF7 breast 14.2% | HCC-2998 colon 15.8%

NC(=N\N=C/c1ccc(O)cc1)/C(N)=N\N=C/c1ccc(O)cc1
inactive: SR leukemia 33.7% | RPMI-8226 leukemia 65.3% | OVCAR-8 ovarian 73.9% | OVCAR-4 ovarian 74.4% | SK-OV-3 ovarian 82.6% | IGROV1 ovarian 79.4% | OVCAR-3 ovarian 92% | HS 578T breast 99% | NCI/ADR-RES ovarian 58.5% | T-47D breast 49.6% | BT-549 breast 52.5% | MDA-MB-435 melanoma 44.7% | SW-620 colon 40.8% | MCF7 breast 66.4% | HCT-116 colon 62.2% | HCC-2998 colon 51% | KM12 colon 23.6%

COc1ccc2c(c1)C(c1cc(OC)c3c(c1)OCO3)C1=C(COC1=O)N2 (configuration not stated)
inactive: RPMI-8226 leukemia 22.1% | OVCAR-8 ovarian 19% | SK-OV-3 ovarian 16.2% | IGROV1 ovarian 28.8% | HS 578T breast 21% | T-47D breast 52.4% | BT-549 breast 23.4% | SW-620 colon 23.3% | MCF7 breast 16.2% | HCT-116 colon 12.7% | HCC-2998 colon 10.6%
active: SR leukemia 6.1% | OVCAR-3 ovarian -44% | NCI/ADR-RES ovarian 2.82% | MDA-MB-435 melanoma -13.5% | KM12 colon 9.2%

COc1cc(C2CC(c3ccc4c(c3)OCO4)=NN2C(C)=O)cc(OC)c1OC (configuration not stated)
active: OVCAR-3 ovarian -5.71% | HS 578T breast -7.69% | NCI/ADR-RES ovarian 4% | MDA-MB-435 melanoma -49%
inactive: SR leukemia 19.9% | RPMI-8226 leukemia 39.2% | OVCAR-8 ovarian 42% | OVCAR-4 ovarian 54.5% | SK-OV-3 ovarian 10.6% | BT-549 breast 60.7% | SW-620 colon 26.6% | MCF7 breast 17.4% | HCT-116 colon 30.9% | HCC-2998 colon 47.8% | KM12 colon 30.6%

Brc1cccc(-c2cc(-c3ccc4nccnc4c3)[nH]n2)c1
inactive: SR leukemia 33.8% [25 µM] | OVCAR-8 ovarian 29.3% [25 µM] | OVCAR-5 ovarian 38.2% [25 µM] | OVCAR-4 ovarian 48.3% [25 µM] | SK-OV-3 ovarian 33.2% [25 µM] | IGROV1 ovarian 27.8% [25 µM] | HS 578T breast 13.7% [25 µM] | T-47D breast 34.5% [25 µM] | BT-549 breast 65.5% [25 µM] | SW-620 colon 28.1% [25 µM] | MCF7 breast 14.1% [25 µM] | HCC-2998 colon 40.2% [25 µM] | KM12 colon 14.7% [25 µM]
active: OVCAR-3 ovarian 4.18% [25 µM] | NCI/ADR-RES ovarian 2.03% [25 µM] | MDA-MB-435 melanoma -54.1% [25 µM] | HCT-116 colon 9.21% [25 µM]

Cc1cc(C(C)(C)C)ccc1S
inactive: SR leukemia 93.4% | RPMI-8226 leukemia 104% | OVCAR-8 ovarian 111% | SK-OV-3 ovarian 105% | IGROV1 ovarian 109% | OVCAR-3 ovarian 111% | HS 578T breast 101% | NCI/ADR-RES ovarian 112% | T-47D breast 91.6% | BT-549 breast 105% | MDA-MB-435 melanoma 111% | SW-620 colon 98.4% | HCT-116 colon 103% | HCC-2998 colon 112%

COc1ccc(-c2ccc(-c3ccc(C(=N)N)s3)s2)cc1Cl
inactive: OVCAR-5 ovarian 68.4% | OVCAR-4 ovarian 72.5% | HS 578T breast 87% | NCI/ADR-RES ovarian 27.8% | BT-549 breast 94.9%
active: SR leukemia -16.5% | OVCAR-8 ovarian -23.3% | OVCAR-3 ovarian -90.6% | T-47D breast 6.3% | MDA-MB-435 melanoma -81.4% | SW-620 colon -78.7% | MCF7 breast -66.2% | HCC-2998 colon 9.04% | KM12 colon -86.1%

C=C1CCC2C3(C)COC(c4ccc(N(C)C)cc4)OC3CCC2(C)C1C/C=C1/C(=O)OCC1O (configuration not stated)
inactive: SR leukemia 21.9% | OVCAR-8 ovarian 47.5% | OVCAR-5 ovarian 96.3% | OVCAR-4 ovarian 68.3% | SK-OV-3 ovarian 84% | IGROV1 ovarian 39.3% | NCI/ADR-RES ovarian 65.1% | T-47D breast 52.1% | BT-549 breast 46.4% | SW-620 colon 26% | MCF7 breast 29.5% | HCT-116 colon 21.6% | HCC-2998 colon 112%
active: MDA-MB-435 melanoma 7.31%
